Experimental findings from the supplement of paper PMC4723716 are described below.

Molecules are shown by their SMILES. ± gives the uncertainty stated by the source. Over roughly 9,900 compounds, “viability index relative to DMSO control” has its median near 1; the lowest 2% begin near 0.85. This is one part of a sample in which the lowest values are shown more often than they occur.

This assay has as its system Plasmodium falciparum NF54 stage V gametocytes. The assay is described as follows: viability index relative to DMSO control (fraction); higher = less gametocyte killing. The conditions noted are these: 2.5 µM, incubation time: 72 h. The method, boiled down: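 Stage V gametocytes of P. falciparum NF54 were held in serum-free screening medium at 0.75% gametocytemia and 1.25% hematocrit, 10 µl per well of a 1,536-well plate, and exposed to compound at 2.5 µM for 72 hr at 37°C under low oxygen. A 3 µl mix of 2.5 µM MitoTracker Red CMXRos with 0.13% saponin was then added for one to two hours, after which one field per well was imaged and red particles of 20–70 µm2 were counted. The viability index equals this count divided by the plate mean from wells given solvent alone.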

Setting [1] is: library set: Broad Institute DOS.
[2] abbreviates: library set: Broad Institute Blood Stage.

Under setting [1], `CO[C@@H]1CN(C)C(=O)c2cc(NS(C)(=O)=O)ccc2OC[C@@H](C)N(C(=O)C2CCOCC2)C[C@@H]1C` returned a viability index of 1.17 ± 0.07.
The same measure, in the same setting: under `CN(C)C(=O)c1ccc(-c2ccc([C@@H]3[C@@H]4CN(Cc5ccc6c(c5)OCO6)C[C@H]3N4)cc2)cc1` stands 1.05 ± 0.098; under `COc1ccc2c3c([C@H](CO)N(Cc4ccncc4)C[C@]33CN(C3)C(=O)C3CCCCC3)n(C)c2c1`, 1.03 ± 0.079; under `O=C(C1CCOCC1)N1CC(=O)N2[C@@H](CO)[C@H](c3ccc(C#CCc4ccccc4)cc3)[C@@H]2C1`, 1.084 ± 0.0042.
`C[C@@H](NC(=O)[C@@H]1[C@@H](CO)[C@@H]2Cn3c(ccc(-c4ccccc4)c3=O)[C@@H]2N1C)c1ccccc1` displayed a viability index under setting [1] of 1.05 ± 0.015.
Compound `O=C(C[C@@H]1C[C@@H]2c3cc(NS(=O)(=O)c4ccc(F)cc4)ccc3O[C@@H]2[C@H](CO)O1)N1CCc2ccccc2C1` came in with a viability index under setting [1] of 1.13 ± 0.069.
In turn, `COCC(=O)N1CC(=O)N2[C@H](CO)[C@H](c3ccc(C#CC4CC4)cc3)[C@H]2C1` came in with a viability index under setting [1] of 1.11 ± 0.027.
Turning to `CN(C[C@H]1N[C@@H](CO)[C@H]1c1ccc(-c2ccc(F)cc2)cc1)C(=O)C1CCC1`, the viability index under setting [1] is 0.971 ± 0.025.
`CCS(=O)(=O)N(C)C[C@@H]1N[C@H](CO)[C@@H]1c1ccc(-c2ccccc2F)cc1` came in with a viability index under setting [1] of 1.05 ± 0.031.
On to `CCN(C[C@@H]1N[C@@H](CO)[C@H]1c1ccc(-c2ccc(F)cc2)cc1)C(=O)CN(C)C`, for which the viability index under setting [1] worked out at 0.711 ± 0.021.
`O=C(C[C@@H]1CC[C@H]2NC[C@@H](O)COC[C@@H]2O1)NC1Cc2ccccc2C1` gave a viability index under setting [1] of 0.9847 ± 0.0032.
Consider `O=C(C[C@H]1CC[C@H]2NC[C@@H](O)COC[C@@H]2O1)Nc1ccc(-c2ccccc2)cc1`, for which the viability index under setting [1] was 0.997 ± 0.036.
The same measure, in the same setting: the same measure for `CCc1csc(N2[C@H](CO)[C@H](c3ccccc3)[C@@H]2CNC)n1`: 0.372 ± 0.18.
On the same count and under the same terms, the same measure for `C/C=C/c1ccc([C@H]2[C@@H](CO)N(c3nc(CC)cs3)[C@H]2C#N)cc1`: 1.09 ± 0.035; for `CCc1csc(N2[C@H](CO)[C@H](c3ccccc3)[C@@H]2CN(C)C(=O)C2CCC2)n1`: 1.03 ± 0.059; for `CO[C@@H]1CN(C)C(=O)c2cc(NC(=O)Nc3cc(F)ccc3F)ccc2OC[C@H](C)NC[C@H]1C`: 1.022 ± 0.01.
Consider `N#C[C@H]1[C@@H](c2ccc(C#Cc3cccc(F)c3)cc2)[C@@H](CO)N1C(=O)C1CCOCC1`, for which the viability index under setting [1] is 1.05 ± 0.058.
In the case of `COc1ccccc1C#Cc1ccc([C@H]2[C@@H](C#N)N(C(=O)C3CCCC3)[C@H]2CO)cc1`, under setting [2], the viability index amounted to 0.583 ± 0.18.
`COc1cccc(C#Cc2ccc([C@@H]3[C@H](C#N)N(C(=O)c4ccccn4)[C@H]3CO)cc2)c1` had a viability index under setting [1] of 0.929 ± 0.051.
As to `COc1ccccc1C#Cc1ccc([C@@H]2[C@@H](C#N)N(C(=O)C3CCC3)[C@@H]2CO)cc1`, the viability index under setting [1] amounted to 1.15 ± 0.082.
As to `COc1ccccc1C#Cc1ccc([C@H]2[C@@H](C#N)N(C(=O)C3CCC3)[C@H]2CO)cc1`, the viability index under setting [1] is 0.846 ± 0.07.
`COc1cccc(C#Cc2ccc([C@@H]3[C@@H](C#N)N(C(=O)c4ccccn4)[C@H]3CO)cc2)c1` showed a viability index under setting [1] of 1.04 ± 0.029.
`N#C[C@H]1[C@H](c2ccc(C#Cc3cccc(F)c3)cc2)[C@@H](CO)N1C(=O)C1CCOCC1` showed a viability index under setting [1] of 1.12 ± 0.025.
For the compound `COc1ccccc1C#Cc1ccc([C@H]2[C@@H](CO)N(C(=O)C3CC3)[C@H]2C#N)cc1`, the viability index under setting [2] worked out at 0.849 ± 0.047.
The compound `COc1ccccc1C#Cc1ccc([C@@H]2[C@@H](CO)N(C(=O)C3CCC3)[C@H]2C#N)cc1` yielded a viability index under setting [1] of 1.06 ± 0.047.
Take `COc1ccccc1C#Cc1ccc([C@H]2[C@H](C#N)N(C(=O)C3CCC3)[C@H]2CO)cc1`: the viability index under setting [1] was found to be 1.02 ± 0.025.
The same measure, in the same setting: under `COc1cccc(C#Cc2ccc([C@H]3[C@@H](CO)N(C(=O)c4ccccn4)[C@H]3C#N)cc2)c1` stands 0.8087 ± 0.0043; under `COc1ccccc1C#Cc1ccc([C@H]2[C@@H](C#N)N(C(=O)C3CCC3)[C@@H]2CO)cc1`, 1.05 ± 0.038; under `C[C@@H]1CN([C@@H](C)CO)C(=O)c2c(c3ccccc3n2C)-c2ccccc2CO[C@H]1CN(C)C(=O)[C@H]1CCCN1C`, 1.08 ± 0.011.
In turn, `C[C@H](CO)N1C[C@H](C)[C@@H](CN(C)CC2CC2)OCCCC[C@H](C)Oc2ccc(NC(=O)c3ccccc3)cc2C1=O` returned a viability index under setting [1] of 1.07 ± 0.02.
Under setting [1], `CCCN(C)C[C@@H]1OCCCC[C@H](C)Oc2ccc(NC(=O)CCCN(C)C)cc2C(=O)N([C@@H](C)CO)C[C@@H]1C` registered a viability index of 1.1 ± 0.14.
`OC[C@H]1Nc2ccc(C#Cc3ccc(F)cc3)cc2[C@@H]2[C@H]1CCN2Cc1ccc2c(c1)OCO2` displayed a viability index under setting [1] of 1.06 ± 0.019.
Same read-out and setting: under `CN1C(=O)c2cc(NC(=O)c3cccc(F)c3)ccc2OC[C@@H]2O[C@H](CC(=O)NCc3ccccc3Cl)CC[C@H]21` stands 1.13 ± 0.036; under `C[C@@H]1CN([C@H](C)CO)C(=O)c2cc(NS(=O)(=O)c3ccccc3)ccc2O[C@@H](C)CCCCO[C@@H]1CN(C)C(=O)C1CCCCC1`, 1.01 ± 0.13; under `CC(C)C(=O)Nc1ccc2c(c1)C(=O)N(C)[C@H]1CC[C@@H](CC(=O)NCCc3ccccc3)O[C@@H]1CO2`, 1.03 ± 0.06.
Compound `COc1ccccc1C#Cc1ccc([C@H]2[C@@H](C#N)N(C(=O)C3CCCCC3)[C@H]2CO)cc1` yielded a viability index under setting [2] of 0.345 ± 0.087.
In turn, `COc1ccccc1C#Cc1ccc([C@@H]2[C@H](C#N)N(C(=O)C3CCC3)[C@H]2CO)cc1` returned a viability index under setting [1] of 1.03 ± 0.09.
Under setting [2], `COc1cccc(C#Cc2ccc([C@@H]3[C@@H](C#N)N(C(=O)C4CCCCC4)[C@H]3CO)cc2)c1` showed a viability index of 0.7 ± 0.1.
Regarding `COc1cccc(C#Cc2ccc([C@H]3[C@@H](CO)N(C(=O)C4CCCC4)[C@H]3C#N)cc2)c1`, the viability index under setting [2] worked out at 0.882 ± 0.054.
For `COc1cccc(C#Cc2ccc([C@H]3[C@@H](C#N)N(C(=O)c4ccccn4)[C@@H]3CO)cc2)c1`, under setting [1], the viability index amounted to 1.098 ± 0.009.
In the case of `COc1ccccc1C#Cc1ccc([C@@H]2[C@@H](C#N)N(C(=O)C3CCC3)[C@H]2CO)cc1`, the viability index under setting [1] came out at 1.03 ± 0.022.
For `CCCNC(=O)N(C)C[C@H]1Oc2ncc(C#CC3CCCCC3)cc2C(=O)N([C@@H](C)CO)C[C@@H]1C`, the viability index under setting [1] was found to be 0.929 ± 0.067.
Under setting [1], `Cc1ccccc1S(=O)(=O)Nc1ccc2c(c1)C(=O)N(C)[C@@H]1CC[C@H](CC(=O)O)O[C@@H]1CO2` had a viability index of 1.01 ± 0.033.
On the same count and under the same terms, the same measure for `CN(C)CC(=O)N1[C@H](C(=O)Nc2nccs2)[C@@H](CO)[C@@H]2Cn3c(ccc(C4=CCCCC4)c3=O)[C@@H]21`: 1.02 ± 0.015; for `COc1ccc(CN2C[C@H](O)COC[C@@H]3O[C@H](CC(=O)N(C)C)CC[C@H]32)cc1`: 1.08 ± 0.1.
